m-calpain inh = calpain II (pig) inhibition; purified calpain II, fluorogenic peptide substrate, 30 min; inhibition, % at 16 µM; 220,000 tested, 0.37% active; AID 1236;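 active means inhibition above about 50%, limit read from the data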
Efa HMGR inh = E. faecalis class II HMG-CoA reductase inhibition; inhibition, % at 10 µM; 190,000 tested, 0.41% active; purified E. faecalis HMGR, NADPH absorbance 340 nm kinetic;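 active means inhibition above a set limit, the median over all tested compounds plus 3 SD, cut at about 9.5% in these data; inconclusive means no clear call, values can overlap the other calls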;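 further: enzyme runs in reverse so mevalonate oxidation gives rising NADPH absorbance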
HSV augment = HSV replication enhancement; HSV replication augmentation in cells, fold increase; maximum fold increase; 220,000 tested, 0.005% active; AID 1956; in the data active means maximum fold increase above about 1.5; inconclusive means no clear call, values can overlap the other calls; tested in PC3 cells
ROMK primary = modulators of human ROMK potassium channel | P48048 | B-score at 10 µM | Tet-inducible ROMK, thallium flux fluorescence; actives lie on both sides | 130,000 tested, 2% active;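 active means signal ratio slope over the read window, or its plate-corrected B-score, at least 3 SD from the plate mean, either direction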;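 further: B-score of the F/F0 ratio slope over 7 to 12 s after thallium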
Target sequence (P48048 whole entry, looked up): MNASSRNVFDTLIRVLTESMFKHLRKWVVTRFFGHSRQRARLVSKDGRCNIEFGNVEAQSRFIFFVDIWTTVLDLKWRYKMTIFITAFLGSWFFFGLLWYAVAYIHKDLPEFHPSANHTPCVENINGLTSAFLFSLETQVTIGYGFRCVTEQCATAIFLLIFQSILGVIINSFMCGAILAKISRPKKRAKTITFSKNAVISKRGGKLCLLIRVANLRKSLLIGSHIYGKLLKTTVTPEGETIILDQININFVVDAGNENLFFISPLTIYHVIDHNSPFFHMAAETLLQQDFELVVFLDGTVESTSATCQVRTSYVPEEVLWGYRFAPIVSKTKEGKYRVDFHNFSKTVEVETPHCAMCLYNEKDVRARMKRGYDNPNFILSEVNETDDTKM
Arbovirus inh = arbovirus infection inhibition; arbovirus infection cell-based antiviral screen; inhibition, % at 10 µM; 200,000 tested, 0.37% active; in the data active means inhibition above about 30%
ROMK hit retest = human ROMK channel modulation, retest confirmation; ROMK thallium flux, fluorescence ratio; hits give low values; 3,000 tested, 54% active; normalized thallium flux (F/F0 slope) at 10 µM; shares compounds with ROMK primary;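 active means Flux at 10 µM at least 3 SD below or above vehicle control mean in one or both replicates; inconclusive means no clear call, values can overlap the other calls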
Each line names hits and unclear results; the compound was inactive in the other large screens (follow-up assays come after a bar, where shown). Rows were chosen to be rich in hits. Some 2.1% of all compounds tested hit in one or more screens of this group.

COC(=O)C1CCN(C(=O)COC(=O)c2n[nH]c3ccccc23)CC1	none | ROMK hit retest inactive
N/C(=N\N=C\c1ccc(Br)o1)c1nonc1N	none (no result: Efa HMGR inh, ROMK primary, Arbovirus inh)
COC(=O)c1ccc(Cn2cc(C(F)(F)F)cc([N+](=O)[O-])c2=O)cc1	none
Cc1cc(/C=C2\SC(=S)NC2=O)c(C)n1-c1cccc(O)c1	none (no result: Efa HMGR inh, ROMK primary, Arbovirus inh) | ROMK hit retest 0.0535
CCO/C(C)=C1/SC(=S)NC1=O	HSV augment inconclusive (no result: Efa HMGR inh, Arbovirus inh)
COc1ccc(N/C=C2\C(=O)CCc3c2oc2cc(Cl)c(O)c(Cl)c32)cc1	none (no result: Efa HMGR inh, ROMK primary, Arbovirus inh) | ROMK hit retest 0.064
O=C(CS(=O)(=O)Cc1ccccc1)N1CCN(c2cccc(C(F)(F)F)c2)CC1	ROMK primary -3.2 | ROMK hit retest inconclusive
C/C(=N\NC(=O)CN(c1ccc(Oc2ccccc2)cc1)S(C)(=O)=O)C(C)(C)C	none
O=C(COc1ccc([N+](=O)[O-])cc1)NCc1ccncc1	none (no result: ROMK primary)
O=C(CSc1ncc(-c2ccccc2)n1C1CCCC1)N1CCc2ccccc21	ROMK primary -2.66 | ROMK hit retest inconclusive
Cc1cc(CSc2nc(C)cc(=O)[nH]2)c2ncccc2c1	ROMK primary -11 | ROMK hit retest inactive
CCc1nc(SCC(=O)c2ccccc2)c2c(=O)n(C)c(=O)n(C)c2n1	none (no result: Efa HMGR inh, Arbovirus inh)
Clc1cccc(Cl)c1-c1noc(CN2CCOCC2)n1	none (no result: Efa HMGR inh, ROMK primary, Arbovirus inh)
O=C(O)CCN1C(=O)CC(N2C(=O)/C(=C/c3ccc(Cl)cc3)SC2=S)C1=O (configuration not stated)	ROMK primary -2 | ROMK hit retest 0.044
COc1ccccc1/C=C/C1(C(=O)NC2CCCC2)CC(=O)N1c1ccccc1 (configuration not stated)	none (no result: Efa HMGR inh, ROMK primary, Arbovirus inh)
C=CCN(CC=C)c1ccc(N2C(=O)C3CCCCC3C2=O)cc1[N+](=O)[O-] (configuration not stated)	none
COc1cccc(N2CC(O)=C(c3nc4ccccc4s3)C2=N)c1	ROMK primary 3.3 | ROMK hit retest inconclusive
COC(=O)N/N=C/c1cc(C)n(-c2ccc(F)cc2)c1C	none (no result: ROMK primary)
CC(C)CCSc1nc2c(c(=O)[nH]c(=O)n2C)n1CCCc1ccccc1	none (no result: ROMK primary) | ROMK hit retest inactive
CCNC(=S)N/N=C/c1cc(C)n(-c2ccc(Cl)cc2)c1C	ROMK primary 3.01 | ROMK hit retest inactive
COC(=O)c1cc(NC(=O)c2ccccc2)c(=O)oc1C/C=N\OCc1ccc(Cl)cc1Cl	HSV augment inconclusive, ROMK primary -2.81 | ROMK hit retest 0.0649
CCN(C(=O)COC(=O)CNC(=O)c1ccc(C)s1)c1ccccc1	none
O=C(c1cccc(C(F)(F)F)c1)N1CCC(O)(CS(=O)(=O)Cc2ccc(Cl)cc2)CC1	none (no result: ROMK primary) | ROMK hit retest inactive
Cc1ccc(C(=O)CCC(=O)Nc2ccc(Cl)c(S(=O)(=O)Nc3cccc(Cl)c3)c2)cc1	none
O=[N+]([O-])c1ccc(CN2CCOCCOCCN(Cc3ccc([N+](=O)[O-])cc3)CCOCC2)cc1	ROMK primary -9.9 | ROMK hit retest 0.012
Cc1ccccc1N1C(=O)c2sc3nc4c(c(=O)n3c2C1=O)CCC4	ROMK primary -3.1 | ROMK hit retest inactive
Cc1csc2c(N3CCN(C(=O)Nc4ccc(OC(F)(F)F)cc4)CC3)ncnc12	none (no result: Efa HMGR inh, ROMK primary, Arbovirus inh) | ROMK hit retest inactive
N#Cc1c(-c2ccccc2)nc(SCC(=O)Nc2ccccc2)[nH]c1=O	none
O=C(O)CCN1C(=O)/C(=C\c2cccc(OCC(=O)Nc3ccc(Cl)cc3)c2)SC1=S	none (no result: Efa HMGR inh, ROMK primary, Arbovirus inh) | ROMK hit retest 0.053
Cc1noc(C)c1COC(=O)c1ccccc1NC(=O)c1ccco1	none
O=C(NNC1CC(=O)N(c2ccccc2)C1=O)c1cccnc1 (configuration not stated)	none (no result: Efa HMGR inh, ROMK primary, Arbovirus inh) | ROMK hit retest inactive
COc1ccc2cc(C(=O)N/N=C/c3sc4ccccc4c3O)ccc2c1	ROMK primary -2.81 | ROMK hit retest 0.0484
O=C(CSc1nc2ccccc2c(=O)n1CCCN1CCOCC1)NC12CC3CC(CC(C3)C1)C2	none
Cc1ccc(C)c(C(C)NC(=O)c2ccc(Br)o2)c1 (configuration not stated)	none (no result: ROMK primary)
CCOC(=O)C1=C(Cc2ccc(F)cc2)C(=O)c2ccccc2C1=O	ROMK primary -3.3 (no result: HSV augment) | ROMK hit retest 0.061
C/C=C/c1ccc(OCC(=O)OCc2csc(Nc3ccc(C)cc3)n2)c(OC)c1	ROMK primary -2.61 | ROMK hit retest 0.0648
O=C(OCc1ccc(F)cc1)c1ccc2c(c1)-c1ccccc1C2=O	none (no result: ROMK primary)
Cc1ccc(Nc2nc(-c3ccc(O)c(O)c3)cs2)nc1	none (no result: ROMK primary)
NC(=O)C12CCCC(Br)(CCC1)C2	none (no result: Efa HMGR inh, Arbovirus inh)
CCSc1nc(C)nc2sc(C)c(C)c12	none (no result: Efa HMGR inh, ROMK primary, Arbovirus inh)
Cc1cc(/C=N/NC(N)=O)c(C)n1-c1ccc(F)cc1	ROMK primary 2.89 | ROMK hit retest inconclusive
Cc1ccc(Nc2nc(COC(=O)COc3ccc(C=O)cc3)cs2)cc1	none (no result: ROMK primary)
Cc1nn(C(C)C(=O)NCc2ccco2)c(C)c1[N+](=O)[O-] (configuration not stated)	none (no result: ROMK primary) | ROMK hit retest inactive
CCC(=O)Nc1nc(-c2ccccc2)ns1	none
COc1cc(-c2nc3cnccn3c2Nc2ccc(C)cc2)ccc1O	ROMK primary -3.4 | ROMK hit retest 0.066
COc1ccc(N(C)S(=O)(=O)c2cccc(C(=O)N(C)Cc3ccc(C)o3)c2)cc1	none
Cc1cc(C)c(NC(=S)N(C)C)c(C)c1	none (no result: Efa HMGR inh, ROMK primary, Arbovirus inh)
Cc1ccccc1NC1=C/C(=N\S(=O)(=O)c2cccs2)c2ccccc2C1=O	none
CCOc1ccc(N=C(NN)c2ccc3ccccc3n2)cc1	none
CN(C)c1ccc2c3c(ccc(N(C)C)c13)C(=O)OC2	none (no result: Efa HMGR inh, ROMK primary, Arbovirus inh) | ROMK hit retest inactive
CN(C)CCN(C)Cc1ccccc1Sc1cccc2ccccc12	none
COc1ccccc1C1(CCNC(C)c2cccs2)CCOC(C(C)C)C1 (configuration not stated)	none (no result: Efa HMGR inh, ROMK primary, Arbovirus inh) | ROMK hit retest 0.041
CN(C)CCCN(C(=O)c1ccco1)c1nc2ccc(Cl)cc2s1	ROMK primary -4.1 | ROMK hit retest inconclusive
CCN(CC)S(=O)(=O)c1ccc(Cl)c(NC(=O)COC(=O)c2c(C)noc2C)c1	none (no result: ROMK primary)
Cn1nc(C(F)(F)F)c(C#N)c1N1CCN(c2ccccc2F)CC1	none
COCc1cc(C)nc(SCC(=O)c2ccc(O)c(O)c2)c1C#N	ROMK primary 1.72 (no result: HSV augment) | ROMK hit retest inactive
COc1cc(/C=C/C(=O)OCC(=O)Nc2ccc(NC(C)=O)cc2)cc(S(=O)(=O)N2CCc3ccccc32)c1OC	none
CCCN1CCN(C(c2cc3cc(OCC)ccc3[nH]c2=O)c2nnnn2C2CCCCC2)CC1 (configuration not stated)	none
CN1CC=C2C(C#N)=C(N)C(C#N)(C#N)[C@H](c3cccc(Cl)c3)C2C1 (some centres not stated)	ROMK primary -3.8 | ROMK hit retest 0.045
CC(=O)NS(=O)(=O)c1ccc(NC(=O)CSc2ccccc2)cc1	none (no result: Efa HMGR inh, ROMK primary, Arbovirus inh) | ROMK hit retest inactive
Fc1cccc2sc(N3CCCC3)nc12	none
COCC(C)NC(=O)CSc1nnc(-c2cccc(S(=O)(=O)N3CCCCC3)c2)o1 (configuration not stated)	none
O=C(Nc1cccc(Cl)c1)Nc1cc(S(=O)(=O)N2CCCCC2)ccc1Cl	none (no result: ROMK primary)
CC(=O)N1CCN(C(=S)c2ccc(-c3ccc(Cl)cc3)o2)CC1	ROMK primary -2.55 | ROMK hit retest 0.0551
